Out of some 5,500 compounds screened, about 2,000 (36%) were called active. Another 18% or so got no clear call; they are omitted. Rule as the data show it: active = normalized growth mostly below about 0.91 (no sharp cut-off); inconclusive = no clear call, values can overlap the other calls; inactive = mostly above about 0.92. The list shows a part of the results.
Test: chemical genetic growth profiling, strain panel (AID 1159580);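 also: tested at 20 µM; growth read once vehicle control cultures reached saturation at 30 °C; 1 = growth at the plate median or of vehicle wells; lower values mean less growth of the strain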
Details: growth OD

Measured: normalized growth

CC(=O)O[C@H]1CC[C@]2(C)C3CC[C@@]4(C)C(CC5O[C@@]6(CCC(C)CO6)[C@@H](C)C54)C3CC[C@H]2C1 (stereo partly drawn)
inactive: S. cerevisiae deletion strains, locus YAL013W, strain DEP1, active compounds read low 0.995 | S. cerevisiae deletion strains, locus YBR021W, strain FUR4, active compounds read low 1 | S. cerevisiae deletion strains, locus YBR229C, strain ROT2, active compounds read low 0.986 | S. cerevisiae deletion strains, locus YCL029C, strain bik1, active compounds read low 0.98 | S. cerevisiae deletion strains, locus YDL035C, strain GPR1, active compounds read low 1.02 | S. cerevisiae deletion strains, locus YDL074C, strain BRE1, active compounds read low 1.01 | S. cerevisiae deletion strains, locus YDL101C, strain DUN1, active compounds read low 0.98 | S. cerevisiae deletion strains, locus YDL134C, strain PPH21, active compounds read low 0.988 | S. cerevisiae deletion strains, locus YDL185W, strain tfp1, active compounds read low 0.972 | S. cerevisiae deletion strains, locus YDL192W, strain arf1, active compounds read low 0.987 | S. cerevisiae deletion strains, locus YDR101C, strain arx1, active compounds read low 0.983 | S. cerevisiae deletion strains, locus YDR150W, strain NUM1, active compounds read low 1 | S. cerevisiae deletion strains, locus YDR162C, strain NBP2, active compounds read low 1.02 | S. cerevisiae deletion strains, locus YDR318W, strain mcm21, active compounds read low 0.975 | S. cerevisiae deletion strains, locus YDR388W, active compounds read low 0.973 | S. cerevisiae deletion strains, locus YDR502C, strain sam2, active compounds read low 0.974 | S. cerevisiae deletion strains, locus YEL061C, strain CIN8, active compounds read low 0.997 | S. cerevisiae deletion strains, locus YER110C, active compounds read low 0.976 | S. cerevisiae deletion strains, locus YER155C, strain BEM2, active compounds read low 0.984 | S. cerevisiae deletion strains, locus YER167W, strain BCK2, active compounds read low 0.995 | S. cerevisiae deletion strains, locus YGL078C, strain dbp3, active compounds read low 0.971 | S. cerevisiae deletion strains, locus YGL086W, strain mad1, active compounds read low 0.988 | S. cerevisiae deletion strains, locus YGL248W, strain PDE1, active compounds read low 0.984 | S. cerevisiae deletion strains, locus YGR135W, strain pre9, active compounds read low 0.948 | S. cerevisiae deletion strains, locus YGR252W, strain gcn5, active compounds read low 0.92 | S. cerevisiae deletion strains, locus YHR030C, strain SLT2, active compounds read low 0.978 | S. cerevisiae deletion strains, locus YHR079C, strain IRE1 (second series), active compounds read low 0.977 | S. cerevisiae deletion strains, locus YHR094C, strain hxt1, active compounds read low 0.969 | S. cerevisiae deletion strains, locus YHR129C, strain ARP1, active compounds read low 0.991 | S. cerevisiae deletion strains, locus YHR200W, strain rpn10, active compounds read low 0.973 | S. cerevisiae deletion strains, locus YIL066C, strain RNR3, active compounds read low 0.993 | S. cerevisiae deletion strains, locus YIL073C, strain SPO22, active compounds read low 0.985 | S. cerevisiae deletion strains, locus YIL125W, strain kgd1, active compounds read low 0.982 | S. cerevisiae deletion strains, locus YIR030C, strain dcg1, active compounds read low 0.975 | S. cerevisiae deletion strains, locus YJL095W, strain BCK1, active compounds read low 0.977 | S. cerevisiae deletion strains, locus YJL134W, strain LCB3, active compounds read low 0.987 | S. cerevisiae deletion strains, locus YJL168C, strain set2, active compounds read low 0.979 | S. cerevisiae deletion strains, locus YJL187C, strain SWE1 (second series), active compounds read low 0.977 | S. cerevisiae deletion strains, locus YJR043C, strain POL32, active compounds read low 1.02 | S. cerevisiae deletion strains, locus YJR075W, strain HOC1, active compounds read low 0.983 | S. cerevisiae deletion strains, locus YKL009W, strain mrt4, active compounds read low 1.04 | S. cerevisiae deletion strains, locus YKL068W, active compounds read low 0.979 | S. cerevisiae deletion strains, locus YKL085W, strain MDH1 (second series), active compounds read low 1.01 | S. cerevisiae deletion strains, locus YKL085W, strain MDH1, active compounds read low 1.01 | S. cerevisiae deletion strains, locus YKL190W, strain CNB1, active compounds read low 0.999 | S. cerevisiae deletion strains, locus YKR001C, strain vps1, active compounds read low 0.971 | S. cerevisiae deletion strains, locus YLR039C, strain RIC1, active compounds read low 1.07 | S. cerevisiae deletion strains, locus YLR058C, strain SHM2, active compounds read low 0.989 | S. cerevisiae deletion strains, locus YLR102C, strain apc9, active compounds read low 0.979 | S. cerevisiae deletion strains, locus YLR268W, strain sec22, active compounds read low 0.987 | S. cerevisiae deletion strains, locus YLR330W, strain CHS5, active compounds read low 0.986 | S. cerevisiae deletion strains, locus YLR371W, strain rom2, active compounds read low 0.991 | S. cerevisiae deletion strains, locus YLR418C, strain cdc73, active compounds read low 0.976 | S. cerevisiae deletion strains, locus YML016C, strain PPZ1, active compounds read low 0.989 | S. cerevisiae deletion strains, locus YML032C, strain rad52, active compounds read low 0.977 | S. cerevisiae deletion strains, locus YML124C, strain tub3, active compounds read low 0.994 | S. cerevisiae deletion strains, locus YMR078C, strain ctf18, active compounds read low 0.969 | S. cerevisiae deletion strains, locus YMR223W, strain ubp8, active compounds read low 0.969 | S. cerevisiae deletion strains, locus YMR263W, strain SAP30, active compounds read low 0.991 | S. cerevisiae deletion strains, locus YMR307W, strain GAS1, active compounds read low 1.09 | S. cerevisiae deletion strains, locus YNL067W, strain RPL9B, active compounds read low 0.983 | S. cerevisiae deletion strains, locus YNL153C, strain GIM3, active compounds read low 0.977 | S. cerevisiae deletion strains, locus YNL233W, strain BNI4, active compounds read low 1.01 | S. cerevisiae deletion strains, locus YNL250W, strain rad50, active compounds read low 0.965 | S. cerevisiae deletion strains, locus YNL271C, strain bni1, active compounds read low 0.982 | S. cerevisiae deletion strains, locus YNL298W, strain CLA4, active compounds read low 0.971 | S. cerevisiae deletion strains, locus YNL307C, strain MCK1, active compounds read low 0.982 | S. cerevisiae deletion strains, locus YNR052C, strain pop2, active compounds read low 0.953 | S. cerevisiae deletion strains, locus YOL006C, strain TOP1, active compounds read low 1.06 | S. cerevisiae deletion strains, locus YOL012C, strain htz1 1.12 | S. cerevisiae deletion strains, locus YOL147C, strain pex11, active compounds read low 0.98 | S. cerevisiae deletion strains, locus YOR061W, strain CKA2, active compounds read low 1 | S. cerevisiae deletion strains, locus YOR069W, strain VPS5, active compounds read low 0.98 | S. cerevisiae deletion strains, locus YOR136W, strain idh2, active compounds read low 0.968 | S. cerevisiae deletion strains, locus YOR144C, strain elg1, active compounds read low 0.972 | S. cerevisiae deletion strains, locus YOR184W, strain ser1, active compounds read low 1.02 | S. cerevisiae deletion strains, locus YOR316C, strain cot1, active compounds read low 0.977 | S. cerevisiae deletion strains, locus YPR119W, strain clb2, active compounds read low 0.968 | S. cerevisiae deletion strains, locus YPR141C, strain kar3, active compounds read low 0.974 | S. cerevisiae deletion strains, locus YPR163C, strain tif3, active compounds read low 0.977 | S. cerevisiae deletion strains, locus YPR167C, strain met16, active compounds read low 0.979 | S. cerevisiae deletion strains, strain wtn01, active compounds read low 1 | S. cerevisiae strains, strain wild type, active compounds read low 1.02

From PubChem BioAssay AID1159580 (chemical genetic matrix, 2015)
